Reference: PubChem BioAssay (Tox21)
Records with an inconclusive call do not appear. Where a call stands in place of a potency, no number is given. A number with no mark means an inactive call. Calls of active or inactive are those of the source. The call rests on the fitted dose curve; in most records, active means well fitted curve in the direction sought with a large enough effect in the repeat runs; inconclusive means weak or mixed curves; inactive means no such curve, though single readings can be large; an effect the other way counts as inactive or inconclusive.

Experiments:
[1] = qHTS RealTime-Glo MT Cell Viability Assay in HepG2 cells - 40 hour (AID 1224870); further: nearly all actives have a fitted effect of over 50% in size
Summary of the method: (§1)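 Real-time viability: cells seeded at 600 per well together with NanoLuc and cell-permeant prosubstrate, compounds added after 5 h incubation. Luminescence tracked at 0, 8, 16, 24, 32 and 40 h of exposure.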

[2] = A CellTox Green Cytotoxicity Assay to monitor cytotoxicity in HEK293 cells - 40 hour (AID 1224871); further: nearly all actives have a fitted effect of over 45% in size
Summary of the method: (§2)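 Cells (HEK293, 600/well) and dye reagent are dispensed together. After 5 h at 37 C, 23 nL compound is pinned in. Plates stay at 37 C for 40 h with fluorescence read at 0h, 8h, 16h, 24h, 32h and 40h.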

[3] = qHTS RealTime-Glo MT Cell Viability Assay in HEK293 cells - 16 hour (AID 1224872); further: top concentration of the series differs between compounds; nearly all actives have a fitted effect of over 50% in size
Summary of the method: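 Viability tracked continuously by luminescence as live cells reduce a prosubstrate for NanoLuc; HEK293 cells preincubated 5 h, compound-treated at 37 C, and read at 0, 8, 16, 24, 32 and 40 h.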

[4] = qHTS RealTime-Glo MT Cell Viability Assay in HepG2 cells - 8 hour (AID 1224873); further: nearly all actives have a fitted effect of over 55% in size
Summary of the method: as §1

[5] = qHTS RealTime-Glo MT Cell Viability Assay in HEK293 cells - 40 hour (AID 1224874); settings: RealTime-Glo luminescence; max response: stronger effect = lower value; further: nearly all actives have a fitted effect of over 50% in size
Summary of the method: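 Real-time viability in HEK293: signal arises when living cells convert a prosubstrate for NanoLuc in the medium, so luminescence tracks viable cell number. Compound (23 nL, DMSO) added 5 h post-seeding; kinetic reads at 0–40 h, 37 C.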

[6] = A CellTox Green Cytotoxicity Assay to monitor cytotoxicity in HEK293 cells - 24 hour (AID 1224875); further: nearly all actives have a fitted effect of over 45% in size; further: potency means the concentration at half of the fitted maximal effect
Summary of the method: as §2

[7] = A CellTox Green Cytotoxicity Assay to monitor cytotoxicity in HepG2 cells - 16 hour (AID 1224876); further: nearly all actives have a fitted effect of over 45% in size
Summary of the method: (§3)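 Cells and non-lytic dye reagent are dispensed together (600 HepG2 cells/well) and incubated 5 h before DMSO compound transfer. Kinetic fluorescence is then recorded in the same wells during 40 h at 37 C.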

[8] = qHTS RealTime-Glo MT Cell Viability Assay in HepG2 cells - 32 hour (AID 1224877); further: nearly all actives have a fitted effect of over 55% in size
Summary of the method: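 Viability was tracked continuously by NanoLuc luminescence from prosubstrate reduced by living HepG2 cells, at successive time points over 40 h of compound exposure. Cells with reagent were preincubated 5 h at 37 °C before compound addition.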

[9] = A CellTox Green Cytotoxicity Assay to monitor cytotoxicity in HepG2 cells - 24 hour (AID 1224878); further: nearly all actives have a fitted effect of over 45% in size
Summary of the method: as §3

[10] = A CellTox Green Cytotoxicity Assay to monitor cytotoxicity in HepG2 cells - 40 hour (AID 1224879); further: nearly all actives have a fitted effect of over 40% in size
Summary of the method: as §3

For `CC(C)(O)c1ccccc1`, the Potency [1] was “inactive”, the Potency [2] was “inactive” and the Potency [3] was “inactive”. For the same compound, the outcome [4] was “inactive”, the max response [5] was -10.8% and the Potency [6] was “inactive”. The Potency [7] was “inactive”, the Potency [8] was “inactive” and the Potency [9] was “inactive”.
In the case of `CC/C=C\CCCCO`, the Potency [1] is reported as “inactive”, the Potency [2] is reported as “inactive” and the Potency [3] is reported as “inactive”. The outcome [4] was “inactive”, the max response [5] was 1.83% and the Potency [6] was “inactive”. The Potency [7] was “inactive” and the Potency [8] was “inactive”.
In the case of `C=CCn1c(=O)n([C@@H]2O[C@H](CO)[C@@H](O)[C@H]2O)c2nc(N)[nH]c(=O)c21`, the Potency [1] is reported as “inactive”, the Potency [2] is reported as “inactive” and the Potency [3] is reported as “inactive”. For the same compound, the outcome [4] was “inactive”, the max response [5] was 3.44% and the Potency [6] was “inactive”. For the same compound, the Potency [7] was “inactive”, the Potency [8] was “inactive” and the Potency [9] was “inactive”. The Potency [10] was “inactive”.
For `NC(CS)C(=O)O` (stereo unspecified), the Potency [1] was “inactive”, the Potency [2] was “inactive” and the Potency [3] was “inactive”. The outcome [4] was “inactive”, the max response [5] was 1.35% and the Potency [6] was “inactive”. The Potency [7] was “inactive”, the Potency [8] was “inactive” and the Potency [9] was “inactive”. For the same compound, the Potency [10] was “inactive”.
In the case of `CCCc1ccc(N)cc1`, the Potency [1] is reported as “inactive”, the Potency [2] is reported as “inactive” and the Potency [3] is reported as “inactive”. The outcome [4] was “inactive”, the max response [5] was -1.79% and the Potency [6] was “inactive”. The Potency [7] was “inactive”, the Potency [8] was “inactive” and the Potency [9] was “inactive”. For the same compound, the Potency [10] was “inactive”.
In the case of `CCCCc1ccc2cccc(S(=O)(=O)O)c2c1`, the Potency [1] is reported as “inactive”, the Potency [2] is reported as “inactive” and the Potency [3] is reported as “inactive”. The outcome [4] was “inactive”, the max response [5] was 3.37% and the Potency [6] was “inactive”. For the same compound, the Potency [7] was “inactive” and the Potency [8] was “inactive”.
With `C=C(C)C(=O)NCCCN(C)C` the Potency [1] was “inactive”, the Potency [2] was “inactive” and the Potency [3] was “inactive”. For the same compound, the outcome [4] was “inactive”, the max response [5] was 9.44% and the Potency [6] was 34.7 nM (active). For the same compound, the Potency [7] was “inactive”, the Potency [8] was “inactive” and the Potency [9] was “inactive”.
In the case of `CC(C)c1cccc(O)c1`, the Potency [1] is reported as “inactive”, the Potency [2] is reported as “inactive” and the Potency [3] is reported as “inactive”. The outcome [4] was “inactive”, the max response [5] was 1.56% and the Potency [6] was “inactive”. The Potency [7] was “inactive” and the Potency [8] was “inactive”.
In the case of `CCO[Si](C)(OCC)OCC`, the Potency [1] is reported as “inactive”, the Potency [2] is reported as “inactive” and the Potency [3] is reported as “inactive”. The outcome [4] was “inactive”, the max response [5] was 3.57% and the Potency [6] was “inactive”. For the same compound, the Potency [7] was “inactive”, the Potency [8] was “inactive” and the Potency [9] was “inactive”.
For `C=C(C)[C@H]1CC=C(C)CC1`, the Potency [1] was “inactive”, the Potency [2] was “inactive” and the Potency [3] was “inactive”. For the same compound, the outcome [4] was “inactive”, the max response [5] was 0.727% and the Potency [6] was “inactive”. The Potency [7] was “inactive”, the Potency [8] was “inactive” and the Potency [9] was “inactive”.
For `CCO[Si](CCCN=C=O)(OCC)OCC`, the Potency [1] was “inactive”, the Potency [2] was “inactive” and the Potency [3] was “inactive”. The outcome [4] was “inactive”, the max response [5] was 0.0382% and the Potency [6] was “inactive”. For the same compound, the Potency [7] was “inactive”, the Potency [8] was “inactive” and the Potency [9] was “inactive”. For the same compound, the Potency [10] was “inactive”.
In the case of `CCCCCCC(CCCCCCCCCCC(=O)OCC(COC(C)=O)OC(C)=O)OC(C)=O` (stereo unspecified), the Potency [1] is reported as “inactive”, the Potency [2] is reported as “inactive” and the Potency [3] is reported as “inactive”. The outcome [4] was “inactive”, the max response [5] was 14.5% and the Potency [6] was “inactive”. For the same compound, the Potency [7] was “inactive”, the Potency [8] was “inactive” and the Potency [9] was “inactive”.
For `COc1ccc(NC(C)=O)cc1`, the Potency [1] was “inactive”, the Potency [2] was “inactive” and the Potency [3] was “inactive”. The outcome [4] was “inactive”, the max response [5] was -7.34% and the Potency [6] was “inactive”. For the same compound, the Potency [7] was “inactive”, the Potency [8] was “inactive” and the Potency [9] was “inactive”. For the same compound, the Potency [10] was “inactive”.
For `O=S(=O)(c1cccc2cnccc12)N1CCCNCC1`, the Potency [1] was “inactive”, the Potency [2] was “inactive” and the Potency [3] was “inactive”. For the same compound, the outcome [4] was “inactive”, the max response [5] was 8.06% and the Potency [6] was “inactive”. The Potency [7] was “inactive”, the Potency [8] was “inactive” and the Potency [9] was “inactive”.
In the case of `CCCc1ccccc1O`, the Potency [1] is reported as “inactive”, the Potency [2] is reported as “inactive” and the Potency [3] is reported as “inactive”. The outcome [4] was “inactive”, the max response [5] was -8.16% and the Potency [6] was “inactive”. For the same compound, the Potency [7] was “inactive”, the Potency [8] was “inactive” and the Potency [9] was “inactive”. For the same compound, the Potency [10] was “inactive”.
With `COc1cc(C(=O)N2CCOCC2)cc(OC)c1OC` the Potency [1] was “inactive”, the Potency [2] was “inactive” and the Potency [3] was “inactive”. For the same compound, the outcome [4] was “inactive”, the max response [5] was 11.2% and the Potency [6] was “inactive”. The Potency [7] was “inactive”, the Potency [8] was “inactive” and the Potency [9] was “inactive”.
With `N#CCc1ccccc1[N+](=O)[O-]` the Potency [1] was “inactive”, the Potency [2] was “inactive” and the Potency [3] was “inactive”. The outcome [4] was “inactive”, the max response [5] was 9.34% and the Potency [6] was “inactive”. The Potency [7] was “inactive”, the Potency [8] was “inactive” and the Potency [9] was “inactive”. For the same compound, the Potency [10] was “inactive”.
With `OCc1ccccn1` the Potency [1] was “inactive”, the Potency [2] was “inactive” and the Potency [3] was “inactive”. For the same compound, the outcome [4] was “inactive”, the max response [5] was 11.2% and the Potency [6] was “inactive”. For the same compound, the Potency [7] was “inactive”, the Potency [8] was “inactive” and the Potency [9] was “inactive”.
With `O=c1[nH]c(=O)n([C@H]2O[C@H](CO)[C@@H](O)[C@@H]2O)cc1/C=C\Br` the Potency [1] was “inactive”, the Potency [2] was “inactive” and the Potency [3] was “inactive”. For the same compound, the outcome [4] was “inactive”, the max response [5] was 3.79% and the Potency [6] was “inactive”. The Potency [7] was “inactive”, the Potency [8] was “inactive” and the Potency [9] was “inactive”.
In the case of `Cn1cnc2c(=O)[nH]c(N)nc21`, the Potency [1] is reported as “inactive”, the Potency [2] is reported as “inactive” and the Potency [3] is reported as “inactive”. For the same compound, the outcome [4] was “inactive”, the max response [5] was 15.1% and the Potency [6] was “inactive”. For the same compound, the Potency [7] was “inactive”, the Potency [8] was “inactive” and the Potency [9] was “inactive”.
With `Nc1ccc2cc(S(=O)(=O)O)ccc2c1` the Potency [1] was “inactive”, the Potency [2] was “inactive” and the Potency [3] was “inactive”. For the same compound, the outcome [4] was “inactive”, the max response [5] was -14% and the Potency [6] was “inactive”. The Potency [7] was “inactive”, the Potency [8] was “inactive” and the Potency [9] was “inactive”. For the same compound, the Potency [10] was “inactive”.
For `C=CC(=O)OCCCCCC`, the Potency [1] was “inactive”, the Potency [2] was “inactive” and the Potency [3] was “inactive”. The outcome [4] was “inactive”, the max response [5] was -6.6% and the Potency [6] was “inactive”. For the same compound, the Potency [7] was “inactive”, the Potency [8] was “inactive” and the Potency [9] was “inactive”. The Potency [10] was “inactive”.
For `COC(=O)c1ccc(C(=O)OC)c(C(=O)OC)c1`, the Potency [1] was “inactive”, the Potency [2] was “inactive” and the Potency [3] was “inactive”. For the same compound, the outcome [4] was “inactive”, the max response [5] was 1.35% and the Potency [6] was “inactive”. The Potency [7] was “inactive” and the Potency [8] was “inactive”.
With `COC(=O)CCCC(=O)O` the Potency [1] was “inactive”, the Potency [2] was “inactive” and the Potency [3] was “inactive”. The outcome [4] was “inactive”, the max response [5] was 10.9% and the Potency [6] was “inactive”. The Potency [7] was “inactive”, the Potency [8] was “inactive” and the Potency [9] was “inactive”. For the same compound, the Potency [10] was “inactive”.
With `CC(C)COC(=O)c1ccccc1O` the Potency [1] was “inactive”, the Potency [2] was “inactive” and the Potency [3] was “inactive”. The outcome [4] was “inactive”, the max response [5] was 7.83% and the Potency [6] was “inactive”. The Potency [7] was “inactive”, the Potency [8] was “inactive” and the Potency [9] was “inactive”.
